Results as given in PubChem BioAssay.
The source made the active and inactive calls.

How the values were obtained:
[1] = small molecules captured by biotinylated probe aFSTL3 – biochemical, small-molecule microarray, fluorescence 635/667, stem cell growth factor project, primary screen (AID 1064); details: higher = more signal;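 also: measures binding of the biotinylated anti-FSTL3 antibody to printed compounds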
[2] = binders from COS7 lysate, DM2A8 probe, primary screen, torsin A project, cell lysate, small-molecule microarray, fluorescence 635/667 (AID 1065); details: higher = more signal, COS7 lysate expressing mutant human TOR1A
[3] = small molecules captured by biotinylated probe aFGF2 – biochemical, small-molecule microarray, fluorescence 635/667, stem cell growth factor project, primary screen (AID 1067); details: higher = more signal;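 also: measures binding of biotinylated aFGF2 protein to printed compounds on slides; z-score merges feature fluorescence and signal-to-noise across triplicate slides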
[4] = small molecules captured by biotinylated probe aFGF10 – biochemical, small-molecule microarray, fluorescence 635/667, stem cell growth factor project, primary screen (AID 1071); details: higher = more signal;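 also: score merges 667 nm spot intensity and signal to noise from triplicate slides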
[5] = molecular target: Neurogenic locus notch homolog protein 2 (Homo sapiens) (UniProt Q04721); experiment: small molecules binding Notch2 protein – biochemical, small-molecule microarray, 635 nm fluorescence, stem cell growth factors, primary screen (AID 1073); details: higher = more signal
[6] = molecular target: Pro-neuregulin-1, membrane-bound isoform (Homo sapiens) (UniProt Q02297); experiment: small molecules binding neuregulin-1 protein – biochemical, small-molecule microarray, fluorescence 635/667, psychiatric disease protein project, primary screen (AID 1075); details: NRG1 binding, 635 nm fluorescence, higher = more signal;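 also: score combines 667 nm spot fluorescence with signal to noise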
[7] = tested on: Neuregulin-1 EGF-like domain; experiment: small molecules binding NRG1 EGF domain – biochemical, small-molecule microarray, 635 nm fluorescence, primary screen (AID 1081); details: higher = more signal;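 also: binding of the protein to compounds printed on small-molecule microarray slides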
[8] = FRG1 expression reporter modulators in myotubes – cell-based, C2C12 myotubes, firefly/Renilla luciferase, luminescence, FRG1 inhibition for FSHD, primary screen (AID 1084); details: FRG1 promoter luciferase, higher = more signal, called active from +8 up or from −8 down
[9] = small molecules captured by biotinylated probe aFST – biochemical, small-molecule microarray, fluorescence 635/667, stem cell growth factor project, primary screen (AID 1086); details: higher = more signal;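 also: score merges 667 nm fluorescence with signal-to-noise of each printed compound spot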
[10] = binders of probe aHhip on microarray, primary screen, stem cell growth factor project, biochemical, small-molecule microarray, fluorescence 635/667 (AID 1087); details: higher = more signal;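 also: score merges spot fluorescence at 667nm with spot signal to noise ratio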
[11] = tested on: PRMT1 (protein arginine N-methyltransferase 1); experiment: small molecules binding arginine methyltransferase PRMT1 – biochemical, small-molecule microarray, 635 nm fluorescence, primary screen (AID 1088); details: higher = more signal;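 also: binding of Prmt1 protein to compounds spotted on small-molecule microarray slides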
[12] = growth effects on S. cerevisiae YJM789 – YJM789 clinical isolate, OD600, 24 h, basal, primary screen (AID 1089); details: higher = more signal, called active from +8 up or from −8 down;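 also: growth of clinical yeast isolate S. cerevisiae YJM 789 seeded 1000 cells per well; test concentration not given here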
[13] = S. pombe growth modifiers, basal conditions – strain 972, OD600, 24 h, no modulator, primary screen (AID 1090);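 also: basal condition with compound alone and no growth modifier present; test concentration not given here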; details: S. pombe 972 growth, higher = more signal, called active from +8 up or from −8 down
[14] = budding yeast growth modifiers under rapamycin – strain BY4716, OD600, 96 h, primary screen (AID 1091); also: test concentration not given here; details: S. cerevisiae BY4716 + rapamycin, higher = more signal, called active from +8 up or from −8 down
[15] = molecular target: Torsin-1A-interacting protein 2 (Homo sapiens) (UniProt Q8NFQ8); experiment: small molecules binding lysate-expressed LULL1 – cell lysate, human LULL1 lysate, 635/667 nm fluorescence, primary screen (AID 1092); details: small-molecule microarray, hLULL1 lysate binding, 635 nm fluorescence; higher = more signal;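 also: probe is lysate of COS7 cells overexpressing human LULL1; score merges per-feature 667 nm fluorescence with signal-to-noise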
[16] = optical density change of DRC41 E. coli – strain DRC41, OD650, 24 h, E. coli filamentation project, primary screen (AID 1093);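 also: MC1000 strain lacking acrAB efflux and sulA so SOS filamentation is blocked; test concentration not given here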; details: E. coli DRC41 growth, higher = more signal, called active from +8 up or from −8 down
[17] = probe aLefty2 binding to arrayed compounds – biochemical, biotinylated probe, 635/667 nm fluorescence, primary screen (AID 1094); details: small-molecule microarray, higher = more signal;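 also: score merges spot fluorescence near 667 nm with spot signal-to-noise ratio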
[18] = tested on: Noggin (protein binding on small-molecule microarray); experiment: small molecules binding Noggin protein – biochemical, 635/667 nm fluorescence, primary screen (AID 1095); details: 635 nm fluorescence, higher = more signal;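 also: score merges 667 nm feature fluorescence with signal to noise over triplicate slides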
[19] = molecular target: Neurogenic locus notch homolog protein 3 (Homo sapiens) (UniProt Q9UM47); experiment: small molecules binding NOTCH3 protein – biochemical, 635/667 nm fluorescence, primary screen (AID 1096); details: small-molecule microarray, 635 nm fluorescence, higher = more signal
[20] = probe aEGFR binding to arrayed compounds – biochemical, biotinylated probe, 635/667 nm fluorescence, primary screen (AID 1097); details: small-molecule microarray, higher = more signal;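 also: probe is a biotinylated anti-EGFR antibody binding compounds printed on slides; score combines fluorescence near 667 nm and signal to noise of each spot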

Torsin-1A-interacting protein 2 (Homo sapiens), sequence (Q8NFQ8 whole entry, looked up): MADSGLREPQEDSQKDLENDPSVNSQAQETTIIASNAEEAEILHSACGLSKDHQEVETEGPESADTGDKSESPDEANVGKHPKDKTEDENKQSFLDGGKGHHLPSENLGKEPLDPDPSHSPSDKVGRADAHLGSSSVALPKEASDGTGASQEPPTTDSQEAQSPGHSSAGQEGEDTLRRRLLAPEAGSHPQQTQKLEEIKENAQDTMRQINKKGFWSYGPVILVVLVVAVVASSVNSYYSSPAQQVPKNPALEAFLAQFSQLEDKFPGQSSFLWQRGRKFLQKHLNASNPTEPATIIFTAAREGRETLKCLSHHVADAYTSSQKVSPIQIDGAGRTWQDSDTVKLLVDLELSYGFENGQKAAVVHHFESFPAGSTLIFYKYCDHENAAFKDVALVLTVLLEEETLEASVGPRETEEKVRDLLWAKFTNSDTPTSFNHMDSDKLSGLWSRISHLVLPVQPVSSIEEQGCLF
Neurogenic locus notch homolog protein 2 (Homo sapiens), sequence (Q04721 whole entry, looked up, canonical isoform): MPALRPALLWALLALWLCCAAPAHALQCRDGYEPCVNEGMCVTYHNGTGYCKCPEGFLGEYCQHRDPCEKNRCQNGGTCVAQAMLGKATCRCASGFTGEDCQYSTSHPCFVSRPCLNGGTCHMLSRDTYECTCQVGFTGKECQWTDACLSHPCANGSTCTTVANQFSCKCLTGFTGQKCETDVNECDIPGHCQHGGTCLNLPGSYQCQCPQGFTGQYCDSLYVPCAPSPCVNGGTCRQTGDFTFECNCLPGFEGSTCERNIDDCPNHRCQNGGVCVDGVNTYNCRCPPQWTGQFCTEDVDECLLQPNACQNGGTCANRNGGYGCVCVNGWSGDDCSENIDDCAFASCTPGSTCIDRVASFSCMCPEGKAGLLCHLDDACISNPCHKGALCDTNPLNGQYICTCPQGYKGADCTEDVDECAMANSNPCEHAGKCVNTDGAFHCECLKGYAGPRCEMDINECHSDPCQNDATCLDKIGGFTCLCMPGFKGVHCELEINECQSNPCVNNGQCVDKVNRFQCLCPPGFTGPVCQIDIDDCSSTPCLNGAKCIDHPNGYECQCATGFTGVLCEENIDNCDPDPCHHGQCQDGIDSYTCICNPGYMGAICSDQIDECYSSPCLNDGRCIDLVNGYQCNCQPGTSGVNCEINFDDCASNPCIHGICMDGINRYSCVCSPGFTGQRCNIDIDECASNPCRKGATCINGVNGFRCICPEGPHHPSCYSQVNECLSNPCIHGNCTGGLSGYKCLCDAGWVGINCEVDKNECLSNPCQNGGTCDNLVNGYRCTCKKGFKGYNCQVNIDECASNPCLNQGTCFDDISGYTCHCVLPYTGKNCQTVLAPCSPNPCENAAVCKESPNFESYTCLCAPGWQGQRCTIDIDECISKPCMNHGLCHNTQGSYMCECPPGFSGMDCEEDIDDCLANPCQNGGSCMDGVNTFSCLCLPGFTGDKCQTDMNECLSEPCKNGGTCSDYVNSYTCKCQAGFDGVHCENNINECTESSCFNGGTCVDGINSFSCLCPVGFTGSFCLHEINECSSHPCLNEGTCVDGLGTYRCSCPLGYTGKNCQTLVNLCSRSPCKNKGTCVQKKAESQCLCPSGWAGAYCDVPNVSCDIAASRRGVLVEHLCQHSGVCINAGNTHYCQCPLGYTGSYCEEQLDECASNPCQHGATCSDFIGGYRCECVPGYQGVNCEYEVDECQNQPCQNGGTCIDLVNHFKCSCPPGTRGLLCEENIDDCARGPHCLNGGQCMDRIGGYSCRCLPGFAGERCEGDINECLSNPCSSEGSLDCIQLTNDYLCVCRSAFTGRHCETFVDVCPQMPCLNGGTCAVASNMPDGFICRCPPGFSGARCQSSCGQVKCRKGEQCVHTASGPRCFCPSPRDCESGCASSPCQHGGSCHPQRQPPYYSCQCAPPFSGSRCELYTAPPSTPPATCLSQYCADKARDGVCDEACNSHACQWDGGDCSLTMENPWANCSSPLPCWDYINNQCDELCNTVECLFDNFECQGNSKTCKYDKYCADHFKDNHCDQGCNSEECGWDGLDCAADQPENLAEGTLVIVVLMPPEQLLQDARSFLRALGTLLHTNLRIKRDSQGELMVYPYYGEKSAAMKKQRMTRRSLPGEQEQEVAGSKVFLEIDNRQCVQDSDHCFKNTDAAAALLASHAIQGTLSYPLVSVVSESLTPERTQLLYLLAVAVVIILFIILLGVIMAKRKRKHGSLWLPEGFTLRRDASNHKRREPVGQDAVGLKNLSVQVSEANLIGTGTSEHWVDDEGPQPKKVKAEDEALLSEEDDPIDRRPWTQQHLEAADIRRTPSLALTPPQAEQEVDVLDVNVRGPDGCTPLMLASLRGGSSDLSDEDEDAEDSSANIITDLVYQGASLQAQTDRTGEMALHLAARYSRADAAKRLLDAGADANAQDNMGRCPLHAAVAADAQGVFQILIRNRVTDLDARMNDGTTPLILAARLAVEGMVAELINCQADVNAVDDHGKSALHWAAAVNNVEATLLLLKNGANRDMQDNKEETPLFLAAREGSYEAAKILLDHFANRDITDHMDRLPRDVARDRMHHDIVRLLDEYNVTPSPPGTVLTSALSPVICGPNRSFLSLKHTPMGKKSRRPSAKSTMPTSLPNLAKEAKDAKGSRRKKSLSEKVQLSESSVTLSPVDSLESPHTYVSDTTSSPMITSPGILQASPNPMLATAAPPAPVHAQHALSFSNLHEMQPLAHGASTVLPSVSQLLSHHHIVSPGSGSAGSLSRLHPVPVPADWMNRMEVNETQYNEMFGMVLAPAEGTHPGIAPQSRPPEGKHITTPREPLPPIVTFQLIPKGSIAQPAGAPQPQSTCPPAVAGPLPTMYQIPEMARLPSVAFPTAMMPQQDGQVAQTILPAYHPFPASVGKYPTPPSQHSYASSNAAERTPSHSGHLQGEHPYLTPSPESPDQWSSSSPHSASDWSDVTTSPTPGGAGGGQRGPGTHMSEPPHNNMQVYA
Pro-neuregulin-1, membrane-bound isoform (Homo sapiens), sequence (Q02297 whole entry, looked up, the tested form may be a part, canonical isoform): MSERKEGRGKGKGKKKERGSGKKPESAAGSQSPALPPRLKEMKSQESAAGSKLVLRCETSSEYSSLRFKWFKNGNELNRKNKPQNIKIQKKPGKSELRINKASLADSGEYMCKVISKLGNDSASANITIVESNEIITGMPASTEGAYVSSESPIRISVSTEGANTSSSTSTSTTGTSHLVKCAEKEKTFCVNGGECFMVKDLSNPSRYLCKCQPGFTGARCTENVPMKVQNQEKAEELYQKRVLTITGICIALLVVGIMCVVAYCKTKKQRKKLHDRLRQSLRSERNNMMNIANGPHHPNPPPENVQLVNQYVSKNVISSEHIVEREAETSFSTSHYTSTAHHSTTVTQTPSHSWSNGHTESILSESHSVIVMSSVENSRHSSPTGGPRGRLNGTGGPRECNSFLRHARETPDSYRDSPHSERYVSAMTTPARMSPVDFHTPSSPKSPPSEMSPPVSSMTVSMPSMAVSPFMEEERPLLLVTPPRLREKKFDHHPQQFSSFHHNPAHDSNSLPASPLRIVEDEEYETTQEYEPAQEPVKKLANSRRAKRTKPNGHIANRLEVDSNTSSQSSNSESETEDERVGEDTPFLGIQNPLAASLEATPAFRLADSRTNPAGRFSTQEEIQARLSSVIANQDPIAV

SMILES: CCOC(=O)C[C@H]1[C@H](OC(=O)c2ccc(-c3ccccc3)cc2)[C@@H](NC(=O)c2ccc3ccccc3c2)c2cc(OCCCO)ccc2N1C(=O)c1ccc2ccccc2n1
- composite z-score [1]: -0.0093
- composite z-score [2]: 0.0135
- composite z-score [3]: -0.06
- composite z-score [4]: 0.398
- composite z-score [5]: 0.676
- composite z-score [6]: 0.706
- composite z-score [7]: 0.15
- z-score [8]: 0.247 (inactive)
- composite z-score [9]: 0.426
- composite z-score [10]: 0.154
- composite z-score [11]: 1.15
- z-score [12]: -0.72 (inactive)
- z-score [13]: -0.918 (inactive)
- z-score [14]: 0.592 (inactive)
- composite z-score [15]: 1.47
- z-score [16]: -0.56 (inactive)
- composite z-score [17]: -0.0358
- composite z-score [18]: 0.372
- composite z-score [19]: 0.895
- composite z-score [20]: 0.0167

SMILES: CCCC[C@@H]1C[C@H]1[C@@H](NC(=O)c1ccccc1)c1ccc(Cl)cc1
- composite z-score [1]: 1.22
- composite z-score [2]: -0.657
- composite z-score [3]: -0.196
- composite z-score [4]: -2.08
- composite z-score [5]: -2
- composite z-score [6]: -0.596
- composite z-score [7]: 1.36
- z-score [8]: 1.62 (inactive)
- composite z-score [9]: -0.833
- composite z-score [10]: -0.134
- composite z-score [11]: -1.36
- z-score [12]: 0.222 (inactive)
- z-score [13]: -1.96 (inactive)
- z-score [14]: -2.01 (inactive)
- composite z-score [15]: 0.0826
- z-score [16]: -1.49 (inactive)
- composite z-score [17]: -0.204
- composite z-score [18]: -2.06
- composite z-score [19]: -1.77
- composite z-score [20]: -0.421

SMILES: O=c1cccc(-c2cccc(Cl)c2)o1
- composite z-score [1]: -0.118
- composite z-score [2]: -0.341
- composite z-score [3]: -0.0937
- composite z-score [4]: 0.299
- composite z-score [5]: -0.0173
- composite z-score [6]: -0.0364
- composite z-score [7]: 0.409
- z-score [8]: 2.02 (inactive)
- composite z-score [9]: 0.433
- composite z-score [10]: -0.223
- composite z-score [11]: 0.0485
- z-score [12]: -3.86 (inactive)
- z-score [13]: -4.41 (inactive)
- z-score [14]: 5.45 (inactive)
- composite z-score [15]: 0.0149
- z-score [16]: 0.658 (inactive)
- composite z-score [17]: -0.0927
- composite z-score [18]: -0.162
- composite z-score [19]: 0.136
- composite z-score [20]: -0.0304

SMILES: CCOC(=CC(=O)OC)CC(O)c1cccc(Cl)c1 (stereo not given)
- composite z-score [1]: 0.201
- composite z-score [2]: 0.071
- composite z-score [3]: -0.0504
- composite z-score [4]: -0.157
- composite z-score [5]: -0.124
- composite z-score [6]: 1.43
- composite z-score [7]: 1.37
- z-score [8]: -3.65 (inactive)
- composite z-score [9]: -0.595
- composite z-score [10]: -0.303
- composite z-score [11]: 1.39
- z-score [12]: -4.05 (inactive)
- z-score [13]: -7.01 (inactive)
- z-score [14]: -1.53 (inactive)
- composite z-score [15]: 2.4
- z-score [16]: 0.341 (inactive)
- composite z-score [17]: -0.125
- composite z-score [18]: -0.673
- composite z-score [19]: 0.27
- composite z-score [20]: -0.128

SMILES: C=CC[C@]1(C(=O)N(C)C)N=C(c2ccc(OCCCO)cc2)O[C@H]1c1ccccc1N=[N+]=[N-]
- composite z-score [1]: 0.396
- composite z-score [2]: -0.113
- composite z-score [3]: 0.161
- composite z-score [4]: 0.567
- composite z-score [5]: 1.48
- composite z-score [6]: 1.3
- composite z-score [7]: 1.2
- z-score [8]: 1.52 (inactive)
- composite z-score [9]: 1.87
- composite z-score [10]: -0.199
- composite z-score [11]: 1.48
- z-score [12]: 0.0061 (inactive)
- z-score [13]: -0.102 (inactive)
- z-score [14]: -0.317 (inactive)
- composite z-score [15]: 3.2
- z-score [16]: 0.394 (inactive)
- composite z-score [17]: 0.285
- composite z-score [18]: 0.464
- composite z-score [19]: 1.03
- composite z-score [20]: 0.0651

SMILES: O=C(O)[C@]1(Cc2ccccc2)N=C(c2ccc(OCCCO)cc2)O[C@@H]1c1ccccc1
- composite z-score [1]: 0.428
- composite z-score [2]: -1.31
- composite z-score [3]: -0.135
- composite z-score [4]: -0.321
- composite z-score [5]: 0.0148
- composite z-score [6]: 1.45
- composite z-score [7]: 0.847
- z-score [8]: -0.737 (inactive)
- composite z-score [9]: 0.378
- composite z-score [10]: -0.164
- composite z-score [11]: -1.27
- z-score [12]: 0.624 (inactive)
- z-score [13]: -0.695 (inactive)
- z-score [14]: 0.286 (inactive)
- composite z-score [15]: 1.55
- z-score [16]: 0.377 (inactive)
- composite z-score [17]: -0.143
- composite z-score [18]: -0.849
- composite z-score [19]: -0.786
- composite z-score [20]: -0.208

SMILES: C=CC[C@H](OC(=O)Nc1ccc(OC)cc1)c1ccc(O)c2ccccc12
- composite z-score [1]: -0.471
- composite z-score [2]: 0.38
- composite z-score [3]: -0.0894
- composite z-score [4]: 0.517
- composite z-score [5]: 1.28
- composite z-score [6]: 0.473
- composite z-score [7]: 0.933
- z-score [8]: 6.36 (inactive)
- composite z-score [9]: 0.0069
- composite z-score [10]: 0.176
- composite z-score [11]: 1.33
- z-score [12]: -23.9 (active)
- z-score [13]: -19.5 (active)
- z-score [14]: -1.21 (inactive)
- composite z-score [15]: 2.08
- z-score [16]: 0.364 (inactive)
- composite z-score [17]: 0.054
- composite z-score [18]: 0.578
- composite z-score [19]: 1.06
- composite z-score [20]: -0.0509

SMILES: COC(=O)[C@@]1(Cc2ccccc2)[C@H]2c3cc(C(=O)N4CCCC4)n(C[C@H](O)CO)c3C[C@H]2CN1C(=O)c1ccccc1
- composite z-score [1]: 0.52
- composite z-score [2]: -0.0861
- composite z-score [3]: -0.16
- composite z-score [4]: 0.0518
- composite z-score [5]: 1.58
- composite z-score [6]: 1.99
- composite z-score [7]: 1.3
- z-score [8]: 0.593 (inactive)
- composite z-score [9]: 0.348
- composite z-score [10]: 0.0053
- composite z-score [11]: -0.956
- z-score [12]: 0.43 (inactive)
- z-score [13]: 1.74 (inactive)
- z-score [14]: -0.167 (inactive)
- composite z-score [15]: 3.45
- z-score [16]: -0.436 (inactive)
- composite z-score [17]: 0.127
- composite z-score [18]: 0.334
- composite z-score [19]: 0.873
- composite z-score [20]: 0.08

SMILES: COC(=O)[C@]1(CCS(=O)(=O)c2ccccc2)N=C(c2ccc(OCCCO)cc2)O[C@@H]1c1ccccc1CN=[N+]=[N-]
- composite z-score [1]: 0.0312
- composite z-score [2]: 0.419
- composite z-score [3]: 0.0794
- composite z-score [4]: 0.169
- composite z-score [5]: 1.12
- composite z-score [6]: 0.959
- composite z-score [7]: 1.35
- z-score [8]: -1.96 (inactive)
- composite z-score [9]: 0.284
- composite z-score [10]: -0.346
- composite z-score [11]: 1.54
- z-score [12]: 1.6 (inactive)
- z-score [13]: 1.13 (inactive)
- z-score [14]: 37 (active)
- composite z-score [15]: 3.09
- z-score [16]: -0.33 (inactive)
- composite z-score [17]: 0.0956
- composite z-score [18]: 0.839
- composite z-score [19]: 0.941
- composite z-score [20]: -0.0972

SMILES: O=C1NCC(=O)N2[C@@H]1C[C@@H](C(=O)O)[C@H]2c1ccc(O)cc1
- composite z-score [1]: 0.257
- composite z-score [2]: 0.433
- composite z-score [3]: 0.0121
- composite z-score [4]: 0.593
- composite z-score [5]: -0.218
- composite z-score [6]: 1.81
- composite z-score [7]: 1.39
- z-score [8]: 4.94 (inactive)
- composite z-score [9]: 0.0816
- composite z-score [10]: -0.0618
- composite z-score [11]: 1.56
- z-score [12]: 0.442 (inactive)
- z-score [13]: -0.498 (inactive)
- z-score [14]: 0.318 (inactive)
- composite z-score [15]: 2.6
- z-score [16]: 0.984 (inactive)
- composite z-score [17]: 0.0875
- composite z-score [18]: 1.44
- composite z-score [19]: 1.08
- composite z-score [20]: -0.326
